Measured values: PubChem BioAssay AID687028 (Broad Institute, 2013)
The whole screen tested about 1,400 compounds, of which about 55 (4%) were called active. How the calls were made is not given here. Not all results are given here. Measured potencies and affinities stand elsewhere.

Assay: viability loss in A549 cells – cell-based, plate reader, cherry-pick samples, cytotoxicity control, dose response (AID 687028);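 further: cells incubated with compound for three days before reading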
Settings: series mostly up to 19.5 µM
For Cc1ccc(NC(=O)C(=O)NCC2CCCN2S(=O)(=O)c2cccs2)cc1 (configuration not stated), the outcome was “inactive”.
With N#C[C@@H]1[C@H](c2ccc(C#Cc3ccccc3F)cc2)[C@@H](CO)N1C(=O)C1CC1 the outcome was “inactive”.
In the case of COc1ccc(C(C)(NC(C)=O)c2nc(-c3cccc(F)c3)cs2)cc1 (configuration not stated), the outcome was “inactive”.
In the case of ClCCCc1cn(C[C@H]2CC[C@@H]([C@@H]3CC[C@H](Cn4cc(CCCCl)nn4)O3)O2)nn1, the outcome was “inactive”.
With C[C@H]1CN([C@@H](C)CO)C(=O)c2cccc(NS(=O)(=O)c3ccccc3)c2O[C@@H]1CN(C)Cc1ccc(Cl)c(Cl)c1 the outcome was “inactive”.
For Cc1c(C(=O)OC(C)C)sc(N)c1C(=O)OC(C)C, the outcome was “inactive”.
In the case of O=C(NCCNC(=O)c1cc(F)cc(F)c1)c1cc(F)cc(F)c1, the outcome was “inactive”.
With O=C(NCc1ccccc1)C(c1ccncc1)n1c(=O)c(-c2ccccc2)nc2ccccc21 (configuration not stated) the outcome was “inactive”.
In the case of CCCc1nc2ccccc2n1C(C)C(=O)NC(C)(C)C (configuration not stated), the outcome was “inactive”.
For COc1ccc2c3c([nH]c2c1)[C@@H](CO)N(C(=O)C1CCOCC1)CC31CN(C)C1, the outcome was “inactive”.
With CN(C)C(=O)c1cccc(-c2ccc3c(c2)[C@@H]2[C@@H](CCN2C(=O)Cc2ccncc2)[C@@H](CO)N3)c1 the outcome was “inactive”.
For COc1ccc(CC(=O)Nc2ccc(C)c(S(=O)(=O)N3CCCCCC3)c2)cc1, the outcome was “inactive”.
For COc1ccc(C)cc1NC(=O)C1CCN(S(=O)(=O)c2cccc3cccnc23)CC1, the outcome was “inactive”.
In the case of O=c1c2cc(Br)ccc2[nH]c(=S)n1Cc1ccccn1, the outcome was “inactive”.
With CCc1c(C(=O)Nc2cc(C(=O)OC)ccc2C)csc1C the outcome was “inactive”.
With CC(=O)Nc1cccc(OCCCNC(=O)c2ccc(C(C)(C)C)cc2)c1 the outcome was “inactive”.
For CC(C)(C)c1ccc(C(=O)Nc2ccc3c(c2)C(=O)NC3=O)cc1, the outcome was “inactive”.
In the case of CN(C)CC(=O)Nc1ccc2c(c1)[C@@H]1C[C@@H](CC(=O)NC3CCCCC3)O[C@H](CO)[C@@H]1O2, the outcome was “inactive”.
For CC(Oc1ccccc1Cl)C(=O)N1CCOCC1 (configuration not stated), the outcome was “inactive”.
For COc1cccc(NC(=O)COc2cccc3c2CCNC3=O)c1, the outcome was “inactive”.
With Cc1ccc(C)c(NS(=O)(=O)c2cc(C(=O)NCc3ccncc3)ccc2C)c1 the outcome was “inactive”.
With Cc1ccc(NC(=O)C2CCN(S(C)(=O)=O)CC2)cc1Cl the outcome was “inactive”.
For COc1ccc(NC(=O)N2C[C@@H](O)COC[C@@H]3O[C@H](CC(=O)NC4Cc5ccccc5C4)CC[C@H]32)cc1, the outcome was “inactive”.
For O=C(NCCN1CCC(n2c(=O)[nH]c3ccccc32)CC1)c1ccccc1, the outcome was “inactive”.
In the case of CCOC(=O)[C@]12CCC=C1N(Cc1cccc3ccccc13)C(=O)[C@H](CC(=O)N1CCCC1)C2, the outcome was “inactive”.
With COC(=O)[C@]12CCCCC=C1N(Cc1cccc3ccccc13)C(=O)[C@H](CC(=O)NCCC(C)C)C2 the outcome was “inactive”.
In the case of CCOC(=O)[C@]12CCCC=C1N(Cc1ccccc1)C(=O)[C@H](CC(=O)NCc1cccs1)C2, the outcome was “inactive”.
With CCCCNC(=O)C[C@@H]1C[C@@]2(C(=O)OC)CCCCC=C2N(CCC2=CCCCC2)C1=O the outcome was “inactive”.
With O=C(c1ccc(F)cc1)N1CCC(C(=O)N2CCCc3ccccc32)CC1 the outcome was “inactive”.
With COc1ccccc1CN1[C@H](CO)[C@@H](c2ccccc2)C12CN(C(=O)c1ccccn1)C2 the outcome was “inactive”.
For CCc1cccc(OCCN2CCCC2)c1, the outcome was “inactive”.
In the case of CC1CCN(CCOc2ccc(OCc3ccccc3)cc2)CC1, the outcome was “inactive”.
With CC(OC(=O)c1ccc2c(=O)n3c(nc2c1)CCC3)C(=O)NC1CCCCC1C (configuration not stated) the outcome was “inactive”.
In the case of C[C@@H]1CN([C@H](C)CO)C(=O)c2cc(NC(=O)Nc3ccc(C(F)(F)F)cc3)ccc2O[C@@H](C)CCCCO[C@@H]1CN(C)C(=O)Cc1ccccc1, the outcome was “inactive”.
In the case of C[C@@H]1CCCCO[C@H](CN(C)Cc2ccc(C(F)(F)F)cc2)[C@H](C)CN([C@@H](C)CO)C(=O)c2cc(NC(=O)c3ccccc3)ccc2O1, the outcome was “inactive”.
In the case of C[C@@H]1CCCCO[C@@H](CN(C)C(=O)Nc2ccc(C(F)(F)F)cc2)[C@H](C)CN([C@H](C)CO)C(=O)c2cc(NC(=O)Cc3ccccc3)ccc2O1, the outcome was “inactive”.
With C[C@H](CO)N1C[C@H](C)[C@H](CN(C)C(=O)Nc2ccc(F)cc2)OCCCC[C@H](C)Oc2ccc(NC(=O)c3ccccc3)cc2C1=O the outcome was “inactive”.
With Cc1nc2ccccc2n1C(c1cccnc1)c1nc2ccccc2[nH]1 (configuration not stated) the outcome was “inactive”.
In the case of O=C1c2ccccc2C(=O)N1CC(=O)N1c2ccccc2Sc2ccc(C(F)(F)F)cc21, the outcome was “inactive”.
For COc1ccccc1NCC(=O)N/N=C(\C)c1ccc(Br)s1, the outcome was “inactive”.
With O=C(NCCCCNC(=O)c1cccnc1Cl)c1cccnc1Cl the outcome was “inactive”.
For Oc1ccc(Cl)cc1CNCc1ccc(F)cc1, the outcome was “inactive”.
In the case of Cc1ccc(CNCc2cc(Cl)ccc2O)cc1, the outcome was “inactive”.
In the case of O=C(NC1CC1)c1cccc(NC(=O)c2cc(S(=O)(=O)N3CCOCC3)ccc2Cl)c1, the outcome was “inactive”.
In the case of O=C(C[C@@H]1CC[C@H]2[C@@H](COC[C@H](O)CN2C(=O)c2ccccc2F)O1)NCc1ccccc1, the outcome was “inactive”.
In the case of COc1cccc(C(=O)N2CCOCC2)c1, the outcome was “inactive”.
For CCC(=O)Nc1nnc(/C=C/c2ccc(OC)cc2)s1, the outcome was “inactive”.
With C[C@@H]1CCCCO[C@H](CN(C)C(=O)NC2CCCCC2)[C@@H](C)CN([C@H](C)CO)C(=O)c2cc(NC(=O)CCCCCC(=O)Nc3ccccc3N)ccc2O1 the outcome was “inactive”.
In the case of Clc1cc(Br)ccc1OCCOCCN1CCCC1, the outcome was “inactive”.
For Clc1cc(Br)ccc1OCCCn1ccnc1, the outcome was “inactive”.
With COc1ccc(C(=O)NCCNc2nc3c(C)cccc3cc2C#N)cc1OC the outcome was “inactive”.
In the case of Cn1c(N)c(C(=O)N2CCN(c3ccccc3)CC2)c(=O)n(C)c1=O, the outcome was “inactive”.
With CN1c2ccc(Br)cc2[C@@H]2[C@@H](CCN2C(=O)C2CCCC2)[C@H]1CO the outcome was “inactive”.
In the case of CN1c2ccc(Br)cc2[C@H]2[C@H](CCN2C(=O)C2CCC2)[C@H]1CO, the outcome was “inactive”.
With COc1cccc(C2(c3cccc(OC)c3)CC2C(=O)Nc2ccc(F)cc2)c1 (configuration not stated) the outcome was “inactive”.
In the case of CN1C(C)(C)c2ccccc2OS1(=O)=O, the outcome was “inactive”.
For O=C(CN1CCN(S(=O)(=O)c2ccccc2F)CC1)NC1CCCC1, the outcome was “inactive”.
In the case of COc1ccc(S(=O)(=O)N2CCC(C(=O)NCCC(=O)NCc3ccccn3)CC2)cc1, the outcome was “inactive”.
For O=C(NCc1ccccc1)[C@H]1CCCN1C(=O)[C@H]1CCCN1C(=O)c1ccc(Cl)cc1, the outcome was “inactive”.
For COc1ccc(C2=Nn3c(nnc3-c3ccccc3Cl)SC2)cc1OCC1CC1, the outcome was “inactive”.
For Cc1ccc(S(=O)(=O)Cc2ccccc2Cl)cc1, the outcome was “inactive”.
For CC(NC(=O)CN1CCN(c2cccc(Cl)c2)CC1)c1ccccc1 (configuration not stated), the outcome was “inactive”.
In the case of CC(C)(C)c1ccc(C(=O)OCC(=O)Nc2sc3c(c2C#N)CCC3)cc1, the outcome was “inactive”.
For COc1ccc(-c2nc(NCCCN(C)C)c3ccccc3n2)cc1, the outcome was “inactive”.
With COc1ccc(C(CNC(=O)c2cccc3cccnc23)N(C)C)cc1 (configuration not stated) the outcome was “inactive”.
With COC(=O)[C@@H]1[C@H](CCc2ccccc2)NC(=O)N(Cc2ccccc2)[C@@H]1C the outcome was “inactive”.
In the case of COc1ccc(C2=Nc3ccccc3N(C(=O)c3ccncc3)C2C(=O)NC(C)C)cc1 (configuration not stated), the outcome was “inactive”.
For COc1ccc(OC)c(NC(=O)NNS(=O)(=O)c2ccc(C)cc2C)c1, the outcome was “inactive”.
In the case of Cc1ccc(C)c(NC(=O)CN2C(=O)C3CC=CCC3C2=O)c1 (configuration not stated), the outcome was “inactive”.
With CC1(C(=O)Nc2cccc(OC(F)(F)F)c2)Cc2c(-c3cccc(C(N)=O)c3)ccnc2O1 (configuration not stated) the outcome was “inactive”.
For CC1(C(=O)NCc2cccc(C(F)(F)F)c2)CCN1Cc1cc2ccccc2o1 (configuration not stated), the outcome was “inactive”.
With C[C@H](CO)N1C[C@H](C)[C@@H](CN(C)S(=O)(=O)c2cn(C)cn2)Oc2ccc(NC(=O)Nc3cccc4ccccc34)cc2CC1=O the outcome was “inactive”.
For O=C(N[C@@H]1c2ccccc2CC[C@@H]1OCc1ccccc1)c1ccc(C(F)(F)F)cc1, the outcome was “inactive”.
For CCCn1c(NCc2ccc(N(C)C)cc2)nc2ccccc21, the outcome was “inactive”.
For COc1ccc(CNC(=O)COC(=O)CN2C(=O)NC3(CCCC3)C2=O)cc1, the outcome was “inactive”.
For CCC(c1nnnn1-c1c(C)cccc1C)N1CCN(C/C=C/c2ccccc2)CC1 (configuration not stated), the outcome was “inactive”.
For O=C1CCCC(c2ccccc2)N1 (configuration not stated), the outcome was “inactive”.
With COc1cc(C(=S)N2CCCCC2)ccc1OCC(=O)Nc1ccc(F)cc1 the outcome was “inactive”.
In the case of Cc1ccc(NC(=O)CN2CCC(NC(=O)c3cccc(F)c3)CC2)cc1C, the outcome was “inactive”.
For COc1ccc(CCN2C(=O)CSCC2(C)C(=O)Nc2ccc3c(c2)OCCO3)cc1OC (configuration not stated), the outcome was “inactive”.
In the case of CCN1CCN(C(=O)C2CC(=O)N(c3ccc(Cl)cc3)C2)CC1 (configuration not stated), the outcome was “inactive”.
With COc1cccc(N2CC(C(=O)Nc3ccc(F)cc3)CC2=O)c1 (configuration not stated) the outcome was “inactive”.
For CCOc1ccc(/C=N/n2nnnc2N)cc1OCC, the outcome was “inactive”.
In the case of CC(C)(C)N(Cc1ccccc1)C(=O)COC(=O)C1CCN(c2ccc(C(F)(F)F)cn2)CC1, the outcome was “inactive”.
For Cc1cc2oc3ccc(NCCCN4CCOCC4)cc3c(=O)c2cc1C, the outcome was “inactive”.
With CN1CCN(C(=O)c2cc3sc4ccccc4c3s2)CC1 the outcome was “inactive”.
In the case of COC(=O)CN(c1cc(Cl)ccc1OC)S(=O)(=O)c1ccc(OC)c(OC)c1, the outcome was “inactive”.
For Cc1ccc(S(=O)(=O)N(C)C)cc1NC(=O)COC(=O)C1CCCC1, the outcome was “inactive”.
In the case of O=C(NC1CCCC1)c1nc(-c2c(F)cccc2F)oc1-c1ccccc1, the outcome was “inactive”.
For Cc1cccc(C)c1OCC(O)Cn1ccnc1C (configuration not stated), the outcome was “inactive”.
For Cc1cccc(C(=O)OCC(=O)NCc2ccc(Cl)cc2)c1, the outcome was “inactive”.
With CN1CCC(=O)N([C@H](COc2ccccc2)Cc2ccccc2)CC1 the outcome was “inactive”.
In the case of O=C(Cc1cn(Cc2ccccc2)c2ccccc12)Nc1ccc(Oc2cccnc2)cc1, the outcome was “inactive”.
For COc1ccc(NC(=O)c2cc3ccccc3cc2O)cc1, the outcome was “inactive”.
For O=C(Oc1ccccc1)c1ccccc1C(=O)Oc1ccccc1, the outcome was “inactive”.
With Cc1ccccc1-c1ccc(C2[C@@H]3CN(C(=O)Cc4ccncc4)C[C@H]2N3)cc1 (some centres not stated) the outcome was “inactive”.
For COCCNC(=O)C1(C)CCCN(C(=O)c2ccccc2)C1 (configuration not stated), the outcome was “inactive”.
